VACV E9 pol inh – blocks vaccinia virus processive DNA synthesis | in vitro processive DNA synthesis, absorbance read-out; hits give low values | normalized absorbance, % (concentration not given with the values) | hit rate 0.94% among 46,000; in the data active = normalized absorbance mostly below about 85%, no sharp cut-off; inactive = mostly above about 86%
Of the large screens only hits and unclear results are named; the others gave an inactive call. The sample as a whole holds a higher share of hits than the screen did.

COc1ccc2c(c1)oc(=O)c1ccccc12	none
c1ccc(OCCCn2c3ccccc3c3nc4ccccc4nc32)cc1	none
Cc1ccc(S(=O)(=O)NC(C(=O)Oc2ccc3c4c(c(=O)oc3c2)CCCC4)C(C)C)cc1 (centres undefined)	none
Cc1nn(C(=O)c2c[nH]c3ccccc23)c(N)c1-c1ccccc1	none
CCCC(=O)Nc1cccc(N)c1	none
O=C(Nc1ccccc1-c1nc2ccccc2[nH]1)C1=COCCO1	none
CCSc1nc(C)c2cc(OC)ccc2n1	none
CC(=O)Oc1ccc(-c2ccc(C(=O)NCCCN3CCCC3=O)cc2)cc1	none
CC(=O)Nc1ccc(N=Cc2ccc(C)cc2)cc1	none
CC(C)(C)c1cc2nc(C(F)(F)F)cc(N3CCN(c4ccc(C(F)(F)F)cn4)CC3)n2n1	none
CC(=O)Nc1ccc(N=Cc2ccc(OC(=O)c3cccnc3)cc2)cc1	none
COc1cccc(CN2CCC(C(=O)N3CCc4ccccc4C3)CC2)c1OC	none
Cc1nn(-c2ccccc2)c(-n2cccc2)c1C(=O)N1CCCC1	none
CSC1=NC2(C)CCCCC2c2c1ccc1ccccc21 (centres undefined)	none
Cc1ccc(/C=C2/C=CC(=O)O2)o1	VACV E9 pol inh 82
CC(=Nc1c2c(nc3ccccc13)N(C)CC2)N(C)C	none
Cc1nn(-c2ccccc2)c(OC(=O)c2cccs2)c1Sc1ccccc1	none
CCn1c(SCC(=O)N2CCC(C)CC2)nnc1-c1c[nH]c2ccccc12	none
CC(=O)Oc1ccccc1C(=O)N1CCc2ccccc21	none
CN(C)c1ccc(/C=C2\SC(=O)NC2=O)cc1	none
CCC(=Nc1ccc(N)cc1)C1=C(O)CC(C)(C)CC1=O	none
COc1ccc(-c2cc(=Nc3ccc(O)cc3)c3cc(C)ccc3o2)cc1	VACV E9 pol inh 54
Cc1cccc(N(Cc2cc(=O)n3ccccc3n2)C2=NC3CS(=O)(=O)CC3S2)c1 (centres undefined)	none
CCc1cccc(C)c1Nc1c(-c2ccccc2O)nc2ncccn12	none
O=C(O)CN1C(=O)S/C(=C\c2ccc(Br)cc2)C1=O	none
CC1(C)CC(=O)C=C(NC(=O)Nc2ccccc2)C1	none
CCN(CC)CCCC(C)Nc1c2ccc(Cl)cc2nc2ccc(OC)cc12 (centres undefined)	VACV E9 pol inh 14.6
CCOC(=O)c1cccc2c1-c1ccccc1/C2=N/O	none
COC(=O)c1c2c(n3ccc(C)cc13)C(=O)c1ccccc1C2=O	none
c1ccc2cc(CNCCc3ccc4c(c3)OCO4)ccc2c1	none
COc1ccc(-c2noc(N3CCCC3)n2)cc1OC	none
C=C1c2cccc(O)c2C(O)=C2C(=O)[C@]3(O)C(O)=C(C(N)=O)C(=O)[C@@H](N(C)C)[C@@H]3[C@@H](O)[C@H]12	VACV E9 pol inh 55.2
COCc1[nH]nc2c1C1(C(=O)Nc3ccccc31)C(C#N)=C(N)O2 (centres undefined)	none
COc1ccc2ccccc2c1C=Nc1ccccc1C#N	none
CC(C)(C)c1csc(-c2ccc(-c3cccs3)s2)n1	none
CCCCN(Cc1ccco1)C(=O)c1cc2c(=O)oc3ccc(C)cc3c2s1	none
CN(C)C=NC(=S)c1ccc(-c2cccs2)s1	VACV E9 pol inh 78
O=C(NC1(C(F)(F)F)Oc2ccccc2O1)C(F)(F)F	none
Nc1nonc1OCCNc1ccccc1	none
Cc1ccc(C)c(CSc2nncn3c2cc2occc23)c1	none
O=C(COc1ccc2ccccc2c1)NCc1ccc2c(c1)OCO2	none
CCOc1cccc(=NC2CCCCC2)c2c(C)n(C)c(C)c12	VACV E9 pol inh 89.3
c1ccc(-c2cn3c(nc4ccccc43)s2)cc1	VACV E9 pol inh 80.5
COC(=O)c1ccc(NC(=O)CSc2nccn2C)cc1	none
CSc1ccccc1NC(=O)COC(=O)c1cccc2ccccc12	none
CCSC1=C(C#N)C(=O)NC(c2ccc(OC)cc2)S1 (centres undefined)	none
Oc1ccc(Br)cc1C=NCC12CCC3CC(CC(C3)C1)C2	none
NC(CSCc1oc(-c2ccccc2)cc1C(=O)O)C(=O)O (centres undefined)	VACV E9 pol inh 77
CC(C)C(NC(=O)c1ccc(F)cc1)C(=O)Oc1ccc(F)cc1 (centres undefined)	none
CCOc1cc2c(cc1OCC)-n1cccc1C(C1CCCCC1)NC2 (centres undefined)	none
CCOC(=O)c1[nH]ncc1Sc1ccc(Cl)cc1	none
Cc1[nH]n(-c2cccc(Cl)c2)c(=O)c1N=O	VACV E9 pol inh 67.3
Oc1ccc(Br)cc1C=NCC1CCCO1 (centres undefined)	VACV E9 pol inh 75
CC(=S)/C=C1\Sc2ccccc2N1C	none
O=C(NC1CCCCC1)c1cc2c(=O)[nH]c3ccccc3c2s1	none
COc1ccc(-c2cc(=O)c3cc(OC(=O)c4ccc(OC)c(OC)c4)ccc3o2)cc1	none
O=C(O)CCC(=O)Nc1cccc(O)c1	none
O=S(=O)(NCCN1CCCC1)c1cc2ccccc2s1	none
Cn1c(=Nc2cccc(O)c2)ccc2ccccc21	none
COC(=O)c1ccc(/C=C2\SC(=S)N(c3cccc(OC)c3)C2=O)cc1	none
Cc1onc(C(=O)N(C)C)c1-c1ccnc(=S)[nH]1	VACV E9 pol inh 88
N#Cc1cnc(SCc2cc(=O)n3ccccc3n2)nc1N	none
Nc1ccccc1-c1nnc(-c2ccc(-c3ccccc3)cc2)o1	VACV E9 pol inh 66
Cc1ccc(Sc2cn[nH]c2C)cc1	VACV E9 pol inh 73
CCc1cc2c(=O)c(-c3ccccc3)coc2cc1O	none
CCCCN1CCCc2cc(CN(Cc3ccco3)C(=S)Nc3ccc(Cl)cc3OC)ccc21	none
Cc1ccc(CN2C(=O)C(O)(c3c(C)[nH]c4ccccc34)c3cc(Br)ccc32)cc1 (centres undefined)	none
CC1(C)Cc2c(c(N3CCOCC3)[nH]c(=S)c2C#N)CS1	none
Cc1cc(NC(=O)C2CCC2)n(-c2nc3ccccc3s2)n1	none
C[n+]1ccc(/C=C/c2ccc3c(c2)OCO3)c2ccccc21	VACV E9 pol inh 60
COc1ccc(-n2cc3ccsc3c2)c(OC)c1	none
CC1SC(C)C(=O)N(CC(=O)Nc2ccccc2)C1=O (centres undefined)	none
CN(C)c1ccc(-c2n[nH]c3c2C(=O)CCC3)cc1	none
Cc1ccc(N2CCN(C(=O)C(c3ccccc3)c3ccccc3)CC2)cc1Cl	none
Cc1nnc2n1NC(=Nc1ccc(Br)cc1)CS2	none
O=C(Nc1ccc2c(c1)OCO2)c1cc(Cl)sc1Cl	none
CCc1ccc(-n2c(N(C)Cc3ccccc3)nc3ccccc3c2=O)cc1	none
Cc1nc2ccccc2c2oc(C(=O)NC3CCCC3)cc12	none
O=C(COc1ccc2ccccc2c1Br)NCc1ccccc1	none
O=C(Nc1nc2ccc(Cl)cc2s1)c1ccc(C(=O)c2ccccc2)cc1	none
CN(c1ccccc1C(=O)O)S(=O)(=O)c1ccc2c3c(cccc13)C(=O)N2	VACV E9 pol inh 49.6
Cc1[nH]n(-c2ccccc2)c(=O)c1Sc1ccc(Cl)cc1	none
CCN1/C(=C\C=C\C(=O)c2ccccc2OC)Sc2ccccc21	none
CCOc1ccc2nc(NN)sc2c1	VACV E9 pol inh 22

From PubChem BioAssay
